In PubChem BioAssay AID1159580 (chemical genetic matrix, 2015):
In all, about 5,500 compounds went through this assay and about 2,000 (36%) were called active. Not shown: some 18% with an inconclusive outcome. No stated cut-off is given here; in the data, active means normalized growth mostly below about 0.91 (no sharp cut-off); inconclusive means no clear call, values can overlap the other calls; inactive means mostly above about 0.92. The list shows a part of the results.

Experiment: chemical genetic growth profiling, strain panel (AID 1159580);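 further: tested at 20 µM; growth read once vehicle control cultures reached saturation at 30 °C; 1 = growth at the plate median or of vehicle wells; lower values mean less growth of the strain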
Settings: growth OD

Measured: normalized growth

COc1nc(NC(C)C)nc(NC(C)C)n1
inactive: S. cerevisiae deletion strains, locus YJR075W, strain HOC1, active compounds read low 1 | S. cerevisiae deletion strains, locus YKL009W, strain mrt4, active compounds read low 1.02 | S. cerevisiae deletion strains, locus YKL068W, active compounds read low 1.01 | S. cerevisiae deletion strains, locus YKL085W, strain MDH1 (second series), active compounds read low 1.01 | S. cerevisiae deletion strains, locus YKL085W, strain MDH1, active compounds read low 1.01 | S. cerevisiae deletion strains, locus YKL160W, strain elf1, active compounds read low 1.02 | S. cerevisiae deletion strains, locus YKL190W, strain CNB1, active compounds read low 1.02 | S. cerevisiae deletion strains, locus YKR001C, strain vps1, active compounds read low 1.02 | S. cerevisiae deletion strains, locus YKR026C, strain gcn3, active compounds read low 1.02 | S. cerevisiae deletion strains, locus YKR091W, strain srl3, active compounds read low 1.02 | S. cerevisiae deletion strains, locus YLL001W, strain dnm1, active compounds read low 1.02 | S. cerevisiae deletion strains, locus YLL026W, active compounds read low 1.02 | S. cerevisiae deletion strains, locus YLL041C, strain sdh2, active compounds read low 1.02 | S. cerevisiae deletion strains, locus YLR027C, strain aat2, active compounds read low 1.03 | S. cerevisiae deletion strains, locus YLR039C, strain RIC1, active compounds read low 1.02 | S. cerevisiae deletion strains, locus YLR058C, strain SHM2, active compounds read low 1 | S. cerevisiae deletion strains, locus YLR102C, strain apc9, active compounds read low 1.02 | S. cerevisiae deletion strains, locus YLR113W, strain HOG1, active compounds read low 0.986 | S. cerevisiae deletion strains, locus YLR221C, strain rsa3, active compounds read low 1.04 | S. cerevisiae deletion strains, locus YLR258W, strain gsy2, active compounds read low 1.01 | S. cerevisiae deletion strains, locus YLR262C, strain YPT6 (second series), active compounds read low 1.02 | S. cerevisiae deletion strains, locus YLR262C, strain YPT6, active compounds read low 1.02 | S. cerevisiae deletion strains, locus YLR268W, strain sec22, active compounds read low 1.01 | S. cerevisiae deletion strains, locus YLR320W, strain mms22, active compounds read low 1.04 | S. cerevisiae deletion strains, locus YLR330W, strain CHS5, active compounds read low 1.01 | S. cerevisiae deletion strains, locus YLR342W, strain FKS1 (second series), active compounds read low 1.03 | S. cerevisiae deletion strains, locus YLR342W, strain FKS1, active compounds read low 1.01 | S. cerevisiae deletion strains, locus YLR357W, strain rsc2, active compounds read low 1.03 | S. cerevisiae deletion strains, locus YLR370C, strain arc18, active compounds read low 1.04 | S. cerevisiae deletion strains, locus YLR371W, strain rom2, active compounds read low 1.02 | S. cerevisiae deletion strains, locus YLR384C, strain iki3, active compounds read low 1.03 | S. cerevisiae deletion strains, locus YLR418C, strain cdc73, active compounds read low 1.01 | S. cerevisiae deletion strains, locus YML016C, strain PPZ1, active compounds read low 1.01 | S. cerevisiae deletion strains, locus YML032C, strain rad52, active compounds read low 1.02 | S. cerevisiae deletion strains, locus YML120C, strain ndi1, active compounds read low 1.02 | S. cerevisiae deletion strains, locus YML124C, strain tub3, active compounds read low 1.02 | S. cerevisiae deletion strains, locus YMR058W, strain fet3, active compounds read low 1.03 | S. cerevisiae deletion strains, locus YMR078C, strain ctf18, active compounds read low 1.03 | S. cerevisiae deletion strains, locus YMR125W, strain sto1, active compounds read low 1.03 | S. cerevisiae deletion strains, locus YMR129W, active compounds read low 1.01 | S. cerevisiae deletion strains, locus YMR205C, strain PFK2, active compounds read low 1.01 | S. cerevisiae deletion strains, locus YMR223W, strain ubp8, active compounds read low 1.02 | S. cerevisiae deletion strains, locus YMR231W, strain pep5, active compounds read low 1.02 | S. cerevisiae deletion strains, locus YMR263W, strain SAP30, active compounds read low 1.02 | S. cerevisiae deletion strains, locus YMR307W, strain GAS1, active compounds read low 1.04 | S. cerevisiae deletion strains, locus YNL067W, strain RPL9B, active compounds read low 1.01 | S. cerevisiae deletion strains, locus YNL071W, strain lat1, active compounds read low 1.01 | S. cerevisiae deletion strains, locus YNL128W, strain TEP1, active compounds read low 1 | S. cerevisiae deletion strains, locus YNL153C, strain GIM3, active compounds read low 1.01 | S. cerevisiae deletion strains, locus YNL183C, strain NPR1, active compounds read low 0.999 | S. cerevisiae deletion strains, locus YNL209W, strain ssb2, active compounds read low 1.02 | S. cerevisiae deletion strains, locus YNL233W, strain BNI4, active compounds read low 1.01 | S. cerevisiae deletion strains, locus YNL248C, strain rpa49, active compounds read low 1.04 | S. cerevisiae deletion strains, locus YNL250W, strain rad50, active compounds read low 1.01 | S. cerevisiae deletion strains, locus YNL271C, strain bni1, active compounds read low 1.01 | S. cerevisiae deletion strains, locus YNL298W, strain CLA4, active compounds read low 1.03 | S. cerevisiae deletion strains, locus YNL307C, strain MCK1, active compounds read low 1.03 | S. cerevisiae deletion strains, locus YNL322C, strain KRE1 (second series), active compounds read low 1.02 | S. cerevisiae deletion strains, locus YNL322C, strain KRE1, active compounds read low 1 | S. cerevisiae deletion strains, locus YNR049C, strain mso1, active compounds read low 1.05 | S. cerevisiae deletion strains, locus YNR052C, strain pop2, active compounds read low 1.03 | S. cerevisiae deletion strains, locus YOL006C, strain TOP1, active compounds read low 1.03 | S. cerevisiae deletion strains, locus YOL012C, strain htz1 1.23 | S. cerevisiae deletion strains, locus YOL147C, strain pex11, active compounds read low 1.02 | S. cerevisiae deletion strains, locus YOR001W, strain rrp6, active compounds read low 1.02 | S. cerevisiae deletion strains, locus YOR061W, strain CKA2, active compounds read low 1 | S. cerevisiae deletion strains, locus YOR069W, strain VPS5, active compounds read low 1.01 | S. cerevisiae deletion strains, locus YOR070C, strain gyp1, active compounds read low 1.03 | S. cerevisiae deletion strains, locus YOR080W, strain dia2, active compounds read low 1.03 | S. cerevisiae deletion strains, locus YOR083W, strain WHI5, active compounds read low 1.01 | S. cerevisiae deletion strains, locus YOR106W, strain vam3, active compounds read low 1.02 | S. cerevisiae deletion strains, locus YOR136W, strain idh2, active compounds read low 1.02 | S. cerevisiae deletion strains, locus YOR144C, strain elg1, active compounds read low 1.03 | S. cerevisiae deletion strains, locus YOR184W, strain ser1, active compounds read low 1.03 | S. cerevisiae deletion strains, locus YOR231W, strain MKK1, active compounds read low 1.05 | S. cerevisiae deletion strains, locus YOR265W, strain rbl2, active compounds read low 1.01 | S. cerevisiae deletion strains, locus YOR270C, strain vph1, active compounds read low 1.06 | S. cerevisiae deletion strains, locus YOR290C, strain snf2, active compounds read low 0.997 | S. cerevisiae deletion strains, locus YOR316C, strain cot1, active compounds read low 1.02 | S. cerevisiae deletion strains, locus YPL051W, strain arl3, active compounds read low 1.01 | S. cerevisiae deletion strains, locus YPL055C, strain LGE1, active compounds read low 1.02 | S. cerevisiae deletion strains, locus YPL078C, strain atp4, active compounds read low 1.01 | S. cerevisiae deletion strains, locus YPL106C, strain sse1, active compounds read low 1.01 | S. cerevisiae deletion strains, locus YPL240C, strain hsp82, active compounds read low 1.01 | S. cerevisiae deletion strains, locus YPL241C, strain CIN2, active compounds read low 1.02 | S. cerevisiae deletion strains, locus YPL256C, strain CLN2, active compounds read low 1.08 | S. cerevisiae deletion strains, locus YPR119W, strain clb2, active compounds read low 1.01 | S. cerevisiae deletion strains, locus YPR141C, strain kar3, active compounds read low 1.03 | S. cerevisiae deletion strains, locus YPR163C, strain tif3, active compounds read low 1.02 | S. cerevisiae deletion strains, locus YPR167C, strain met16, active compounds read low 1.02 | S. cerevisiae deletion strains, strain wtn01, active compounds read low 1.01 | S. cerevisiae strains, strain wild type, active compounds read low 1
